Measured values from PubChem BioAssay (Tox21).
Results filed as inconclusive are left out. The source made the active and inactive calls. Unless noted, calls follow the shape of the full dose curve.

How the values were obtained:
[1] = Nuclear factor erythroid 2-related factor 2/antioxidant responsive element (Nrf2/ARE) small molecule agonists: qHTS cell viability counter screen in human keratinocytes (AID 1919968; active = well fitted curve in the direction sought with a large enough effect in the repeat runs; an effect the other way counts as inactive or inconclusive; also: nearly all actives have a fitted effect of over 55% in size; also: potency is read from the fitted curve at half-maximal effect)
Outline: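 KeratinoSens cells (HaCaT keratinocytes stably carrying an ARE-luciferase reporter) were seeded at 1,500 cells/well and rested 5 h at 37 C/5% CO2. They were then exposed to compounds in DMSO for 23 h. Viability was read by CellTiter-Fluor fluorescence after 1 h.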

[2] = Nuclear factor erythroid 2-related factor 2/antioxidant responsive element (Nrf2/ARE) small molecule agonists: luciferase reporter gene qHTS assay in human keratinocytes (AID 1919969); also: nearly all actives have a fitted effect of over 35% in size
[3] = molecular target: Gonadotropin-releasing hormone receptor (Homo sapiens) (UniProt P30968); assay: Human gonadotropin-releasing hormone receptor (GnRHR) small molecule agonists, calcium flux assay in GnRHR-HEK293 cells (AID 1920063); also: nearly all actives have a fitted effect of over 35% in size
Outline: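 HEK293 cells stably expressing human GnRHR were plated 18 h at 37 °C, loaded with calcium dye 1 h at 37 °C, then given compound in agonist mode; fluorescence (Ex/Em 480/540) read kinetically for 3 min at 1 s intervals.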

[4] = molecular target: KiSS-1 receptor (Homo sapiens) (UniProt Q969F8); assay: Human kisspeptin (KISS1R) small molecule agonists, calcium flux assay in KISS1R-HEK293 cells (AID 1920064; active = well fitted curve in the direction sought with a large enough effect in the repeat runs; an effect the other way counts as inactive or inconclusive)
Outline: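 HEK293 cells stably expressing human KISS1R were plated 18 h at 37 °C, loaded with calcium dye for 1 h at 37 °C, then given compound by pin tool. Fluorescence (Ex/Em 480/540) was read kinetically for 3 min.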

[5] = G protein-coupled receptor (GPCR) small molecule agonists, calcium flux assay: HEK293 wild type cell line counter screen (AID 1920065)
Outline: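 Cells were plated and cultured 18 h at 37 C/5% CO2, then loaded with calcium dye for 1 h at 37 C. Compounds in DMSO were pin-transferred in agonist mode, and fluorescence (Ex/Em 480/540) was read kinetically for 3 min at 1 s intervals.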

[6] = p53 small molecule agonists, cell-based qHTS assay with human liver microsomes (AID 1963577);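 also: p53 response element beta-lactamase reporter cells with liver microsomes plus NADPH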
Outline: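 HLM-supplemented p53RE-bla reporter assay: 16 h compound exposure at 37 C, microsomes and NADPH each 0.5 mg/mL final, read by fluorescence intensity.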

[7] = p53 small molecule agonists, cell-based qHTS assay with rat liver microsomes (AID 1963578)
Outline: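 Quantitative HTS of the Tox21 10K library: p53RE-bla cells, rat liver microsomes plus NADPH at 0.5 mg/mL final each, 16 h at 37 C, beta-lactamase fluorescence detection.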

[8] = p53 small molecule agonists, cell-based qHTS assay with human liver microsomes: qHTS cell viability counter screen (AID 1963579); also: nearly all actives have a fitted effect of over 45% in size; also: potency is read from the fitted curve at half-maximal effect
Outline: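 Viability of p53RE-bla cells is measured as CellTiter-Glo luminescence following a 16 h, 37 C incubation with compound, liver microsomes from human donors and NADPH.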

[9] = p53 small molecule agonists, cell-based qHTS assay with rat liver microsomes: qHTS cell viability counter screen (AID 1963580); also: nearly all actives have a fitted effect of over 45% in size; also: potency is read from the fitted curve at half-maximal effect
Outline: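 In HCT-116 cells carrying a p53 response element-bla reporter, compounds were metabolically activated in situ by rat liver microsomes with NADPH over 16 h. Cell ATP content then served as the cytotoxicity measure.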

[10] = p53 small molecule agonists, cell-based qHTS assay (AID 1963582; active = well fitted activation curve with a large enough effect in the signal ratio in the repeat runs, not every such curve was filed as active; the % refers to the signal ratio)
Outline: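 p53RE-bla beta-lactamase reporter cells rested 5 h at 37 C/5% CO2, then received compounds in DMSO by pin transfer and were incubated 16 h at 37 C. LiveBLAzer B/G FRET substrate was loaded for 2 h at room temperature before fluorescence reading.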

[11] = cAMP Responsive Elements (CRE) small molecule agonists, cell-based qHTS assay (AID 1963590)
Outline: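 CRE-bla HEK 293T cells in DMEM with 10% dialyzed FBS, NEAA, pyruvate and 25 mM HEPES were plated 18 h at 37 C/5% CO2, then exposed to compounds in DMSO for 3 h before LiveBLAzer B/G FRET substrate addition.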

[12] = cAMP Responsive Elements (CRE) small molecule antagonists, cell-based qHTS assay (AID 1963591; active = well fitted inhibition curve with a large enough effect in the signal ratio in the repeat runs, not every such curve was filed as active; the % refers to the signal ratio)
Outline: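 CRE-bla HEK293T cells were plated 18 h at 37 °C/5% CO2, pinned with compound in DMSO, then stimulated with NKH477 at 0.25 uM final for 3 h. LiveBLAzer B/G FRET substrate was added and plates incubated 2 h at room temperature.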

[13] = molecular target: Beta-2 adrenergic receptor (Homo sapiens) (UniProt P07550); assay: Adrenergic beta2 receptor (ADRB2) small molecule antagonists, cell-based qHTS assay (AID 1963592); also: series mostly up to about 92 µM; nearly all actives have a fitted effect of over 50% in size
Outline: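 Cells (CHO, stable ADRB2 overexpression) incubated 18-20hr at 37C; compounds added from DMSO; agonist mix (1nM isoproterenol, 100uM IBMX, 25uM Ro-20-1724) added; 0.5hr RT; d2-cAMP and anti-cAMP-cryptate added; 1hr RT; 665/615 nm read.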

[14] = molecular target: D(2) dopamine receptor (Homo sapiens) (UniProt P14416); assay: Dopamine D2 receptor (DRD2) small molecule agonists, cell-based qHTS assay (AID 1963594); also: nearly all actives have a fitted effect of over 35% in size
Outline: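 HEK293 cells stably expressing DRD2 were cultured 24 h at 37 C, then given Ro20-1724 (0.1 mM final) and compounds for 10 min at room temperature. NKH477 (200nM) was then added for 30 min. cAMP was read by HTRF.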

[15] = molecular target: D(2) dopamine receptor (Homo sapiens) (UniProt P14416); assay: Dopamine D2 receptor (DRD2) small molecule antagonists, cell-based qHTS assay (AID 1963595; active = well fitted inhibition curve with a large enough effect in the signal ratio in the repeat runs, with a control signal flat; the % refers to the signal ratio; also: potency is read from the fitted curve at half-maximal effect)
Outline: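 HEK293 cells stably expressing DRD2 were preincubated with 0.1 mM Ro20-1724, then with compound for 10 min at room temperature. Cells were stimulated with 200 nM NKH477 plus 12 nM quinpirole for 30 min, and cAMP was read by HTRF.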

[16] = molecular target: 5-hydroxytryptamine receptor 2A (Homo sapiens) (UniProt P28223); assay: 5-hydroxytryptamine receptor 2A (HTR2A) small molecule antagonists, cell-based qHTS assay (AID 1963586); also: nearly all actives have a fitted effect of over 45% in size; also: potency is read from the fitted curve at half-maximal effect
Outline: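 Antagonist-mode intracellular calcium assay: DOI (4 nM) added after 5 min compound pre-incubation at room temperature to dye-loaded HTR2A-CHO cells. Fluorescence followed for 3 min, sampled every second.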

[17] = molecular target: 5-hydroxytryptamine receptor 2A (Homo sapiens) (UniProt P28223); assay: 5-hydroxytryptamine receptor 2A (HTR2A) small molecule agonists, cell-based qHTS assay (AID 1963587); also: nearly all actives have a fitted effect of over 30% in size
Outline: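 HTR2A-CHO cells, plated 18 h at 37 C/5% CO2, dye-loaded 1 h at 37 C; compounds in DMSO added by pin tool (agonist mode). Intracellular calcium flux read as kinetic fluorescence on FDSS over 2 min at 1 s intervals.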

[18] = molecular target: Muscarinic acetylcholine receptor M1 (Homo sapiens) (UniProt P11229); assay: Cholinergic receptor muscarinic 1 (CHRM1) small molecule antagonists, cell-based qHTS assay (AID 1963588); also: nearly all actives have a fitted effect of over 40% in size
Outline: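 CHRM1-CHO calcium-flux assay, antagonist mode. Cells were seeded 18 h, dye-loaded 1 h at 37 C and given compound for 5 min at RT, then acetylcholine was added at 50nM. FDSS fluorescence was read 3 min; 15 concentrations, three runs.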

[19] = molecular target: Muscarinic acetylcholine receptor M1 (Homo sapiens) (UniProt P11229); assay: Cholinergic receptor muscarinic 1 (CHRM1) small molecule agonists, cell-based qHTS assay (AID 1963589); also: nearly all actives have a fitted effect of over 35% in size
Outline: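 CHO cells stably expressing human CHRM1, seeded 18 h at 37 C/5% CO2, dye-loaded 1 h at 37 C, then given compound in agonist mode; intracellular calcium fluorescence read kinetically at 1 s intervals. Fifteen concentrations, three independent runs.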

[20] = p53 small molecule agonists, cell-based qHTS assay: qHTS cell viability counter screen (AID 1963581); also: nearly all actives have a fitted effect of over 45% in size
Outline: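 p53RE-bla HCT-116 cells were exposed to compounds for 16 h at 37 C; after the beta-lactamase FRET read in the same wells, CellTiter-Glo was added and luminescence (intracellular ATP) read after 30 min at room temperature.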

Measured: Potency

Sequence of Beta-2 adrenergic receptor (Homo sapiens) (P07550 whole entry, looked up): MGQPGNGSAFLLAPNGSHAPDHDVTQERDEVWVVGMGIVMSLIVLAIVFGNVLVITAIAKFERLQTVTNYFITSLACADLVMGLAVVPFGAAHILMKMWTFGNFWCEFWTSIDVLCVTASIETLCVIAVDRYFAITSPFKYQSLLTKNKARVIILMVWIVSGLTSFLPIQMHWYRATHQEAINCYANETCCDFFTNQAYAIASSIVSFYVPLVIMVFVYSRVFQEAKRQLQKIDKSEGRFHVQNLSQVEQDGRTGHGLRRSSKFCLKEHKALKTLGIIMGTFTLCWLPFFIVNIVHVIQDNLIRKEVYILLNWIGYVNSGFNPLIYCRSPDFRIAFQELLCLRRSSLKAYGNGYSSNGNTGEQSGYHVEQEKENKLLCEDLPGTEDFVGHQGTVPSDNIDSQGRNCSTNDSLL
Sequence of D(2) dopamine receptor (Homo sapiens) (P14416 whole entry, looked up): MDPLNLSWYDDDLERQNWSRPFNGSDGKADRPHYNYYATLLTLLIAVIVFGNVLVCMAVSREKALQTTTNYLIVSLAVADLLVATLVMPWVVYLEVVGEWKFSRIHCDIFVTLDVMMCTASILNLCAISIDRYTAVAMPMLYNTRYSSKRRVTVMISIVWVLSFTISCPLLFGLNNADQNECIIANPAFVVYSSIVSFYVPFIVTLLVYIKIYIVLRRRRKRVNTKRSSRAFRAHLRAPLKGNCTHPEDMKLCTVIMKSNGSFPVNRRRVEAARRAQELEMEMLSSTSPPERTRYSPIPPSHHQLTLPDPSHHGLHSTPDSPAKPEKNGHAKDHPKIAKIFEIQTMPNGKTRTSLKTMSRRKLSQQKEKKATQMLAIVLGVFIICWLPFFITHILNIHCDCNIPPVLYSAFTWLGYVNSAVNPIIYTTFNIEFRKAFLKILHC
Sequence of Gonadotropin-releasing hormone receptor (Homo sapiens) (P30968 whole entry, looked up): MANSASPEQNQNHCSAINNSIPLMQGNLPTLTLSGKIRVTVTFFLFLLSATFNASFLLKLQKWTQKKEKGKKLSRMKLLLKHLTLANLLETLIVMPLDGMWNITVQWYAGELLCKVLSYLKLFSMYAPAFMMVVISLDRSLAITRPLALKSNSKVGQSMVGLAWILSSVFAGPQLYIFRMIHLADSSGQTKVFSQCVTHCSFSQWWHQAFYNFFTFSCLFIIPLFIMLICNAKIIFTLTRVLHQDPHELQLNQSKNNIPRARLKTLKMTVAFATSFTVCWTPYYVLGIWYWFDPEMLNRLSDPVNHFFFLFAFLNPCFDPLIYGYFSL
Sequence of KiSS-1 receptor (Homo sapiens) (Q969F8 whole entry, looked up): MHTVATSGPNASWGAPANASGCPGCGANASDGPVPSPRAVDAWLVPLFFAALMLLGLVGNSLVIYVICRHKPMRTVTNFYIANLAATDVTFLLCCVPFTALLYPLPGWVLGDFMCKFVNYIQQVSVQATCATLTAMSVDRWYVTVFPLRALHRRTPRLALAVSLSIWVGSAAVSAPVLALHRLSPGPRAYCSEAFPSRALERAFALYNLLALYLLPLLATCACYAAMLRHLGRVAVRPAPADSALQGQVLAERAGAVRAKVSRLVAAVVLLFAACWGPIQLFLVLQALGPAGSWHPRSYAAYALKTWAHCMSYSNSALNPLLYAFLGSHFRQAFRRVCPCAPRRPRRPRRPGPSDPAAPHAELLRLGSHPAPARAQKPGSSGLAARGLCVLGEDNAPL
Sequence of Muscarinic acetylcholine receptor M1 (Homo sapiens) (P11229 whole entry, looked up): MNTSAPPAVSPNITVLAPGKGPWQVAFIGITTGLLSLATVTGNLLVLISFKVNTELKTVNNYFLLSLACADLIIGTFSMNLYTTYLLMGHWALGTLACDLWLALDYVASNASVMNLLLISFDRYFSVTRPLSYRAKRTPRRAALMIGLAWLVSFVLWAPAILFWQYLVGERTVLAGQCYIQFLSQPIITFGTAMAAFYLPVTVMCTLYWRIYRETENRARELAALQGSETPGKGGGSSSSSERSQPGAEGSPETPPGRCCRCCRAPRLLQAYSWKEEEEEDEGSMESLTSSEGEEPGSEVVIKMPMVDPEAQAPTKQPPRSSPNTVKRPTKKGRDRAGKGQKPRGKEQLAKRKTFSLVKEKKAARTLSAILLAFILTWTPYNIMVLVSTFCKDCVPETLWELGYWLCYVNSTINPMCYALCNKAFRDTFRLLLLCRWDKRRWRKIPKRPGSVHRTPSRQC
Sequence of 5-hydroxytryptamine receptor 2A (Homo sapiens) (P28223 whole entry, looked up): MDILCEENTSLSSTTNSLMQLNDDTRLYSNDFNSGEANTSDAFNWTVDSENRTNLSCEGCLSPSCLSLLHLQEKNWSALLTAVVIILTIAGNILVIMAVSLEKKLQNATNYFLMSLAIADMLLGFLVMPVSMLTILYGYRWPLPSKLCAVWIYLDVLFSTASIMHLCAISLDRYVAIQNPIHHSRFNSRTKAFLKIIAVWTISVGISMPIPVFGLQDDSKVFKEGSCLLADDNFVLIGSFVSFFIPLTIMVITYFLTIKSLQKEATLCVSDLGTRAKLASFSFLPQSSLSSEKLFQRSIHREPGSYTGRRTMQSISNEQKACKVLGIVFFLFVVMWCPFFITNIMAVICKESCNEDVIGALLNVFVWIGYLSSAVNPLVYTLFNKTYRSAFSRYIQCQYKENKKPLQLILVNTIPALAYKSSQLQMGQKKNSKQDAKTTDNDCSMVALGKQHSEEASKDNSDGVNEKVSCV

CCC1(c2ccccc2)C(=O)N=C(O)NC1=O (centres undefined)
not listed: [16] | [17] | [18] | [19] | [20]
inactive: all other assays above

O=S1(=O)OC(c2cc(Br)c(O)c(Br)c2)(c2cc(Br)c(O)c(Br)c2)c2ccccc21
active: [1] 14.1 µM | [8] 21 µM | [9] 18.7 µM
not listed: [10] | [13] | [14] | [15] | [20]
inactive: all other assays above

Clc1ccccc1N1CCNCC1
active: [16] 1.16 µM
not listed: [13] | [17] | [20]
inactive: all other assays above

CC(CCc1ccccc1)NC(C)C(O)c1ccc(O)cc1 (centres undefined)
active: [15] 16.8 µM
not listed: [18] | [20]
inactive: all other assays above

Oc1ccc(Cc2ccc(O)cc2)cc1
not listed: [16] | [19] | [20]
inactive: all other assays above

CC(=O)CN(CC(C)=O)N=O
not listed: [20]
inactive: all other assays above

COC(=O)C(C)Oc1ccc(Oc2ccc(Cl)cc2Cl)cc1 (centres undefined)
not listed: [10] | [18]
inactive: all other assays above
